Assay outcomes: PubChem BioAssay, The Scripps Research Institute Molecular Screening Center
Sampled rows, rich in hits. Any-hit rate of the full collection: about 2.8%.
pPAFAH FP inh: pPAFAH (human) enzyme inhibition; 330,000 compounds, 1.5% hits; recombinant pPAFAH, FP-rhodamine probe fluorescence polarization; inhibition, % at 3.39 µM;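 active = inhibition above the mean inhibition across the screen plus 3 SD, cut at about 25% in these data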;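 note: inhibitors block binding of the rhodamine activity-based probe so polarization drops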
Target sequence (Q13093 whole entry, looked up): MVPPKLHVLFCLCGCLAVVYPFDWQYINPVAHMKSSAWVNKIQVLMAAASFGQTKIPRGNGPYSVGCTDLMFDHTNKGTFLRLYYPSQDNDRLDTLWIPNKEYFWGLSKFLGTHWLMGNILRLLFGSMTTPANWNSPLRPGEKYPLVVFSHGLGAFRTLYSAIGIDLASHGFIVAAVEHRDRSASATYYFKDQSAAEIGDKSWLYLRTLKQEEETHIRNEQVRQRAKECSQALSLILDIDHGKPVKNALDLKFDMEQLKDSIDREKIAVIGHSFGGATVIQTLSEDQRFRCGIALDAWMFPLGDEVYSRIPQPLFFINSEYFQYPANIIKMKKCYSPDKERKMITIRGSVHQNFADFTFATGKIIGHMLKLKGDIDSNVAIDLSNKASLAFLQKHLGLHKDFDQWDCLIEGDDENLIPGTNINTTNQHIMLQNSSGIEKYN
PME-1 primary: blocks human protein phosphatase methylesterase 1. Q9Y570. recombinant PME-1, FP-Rh probe fluorescence polarization. inhibition, % at 5.9 µM. 320,000 compounds, 0.53% hits. AID 2130;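 active = inhibition above the campaign mean of all compounds plus 3 SD, cut at about 26% in these data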;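 note: competitive labeling of PME-1 active site by serine hydrolase directed probe; inhibitors block probe labeling so polarization falls and inhibition rises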
Fam108B inh: counter-screen for RBBP9 inhibitors: inhibitors of mouse Fam108B. recombinant Fam108B, FP-Rh probe fluorescence polarization. inhibition, % at 9.51 µM. 300,000 compounds, 0.33% hits. AID 1947;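 active = inhibition above the screen mean inhibition plus 3 SD, computed separately per campaign, cut at about 18% in these data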;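 note: inhibitors lower polarization as less probe binds the enzyme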
PAFAH1B2 FP inh: blocks human PAF acetylhydrolase 1b catalytic subunit 2. P68402. recombinant PAFAH1B2, FP-rhodamine activity probe, fluorescence polarization. inhibition, % at 3.39 µM. 340,000 compounds, 1.2% hits. AID 492953;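 active = inhibition above the mean of all tested compounds plus 3 SD, cut at about 24% in these data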
Target sequence (P68402 whole entry, looked up): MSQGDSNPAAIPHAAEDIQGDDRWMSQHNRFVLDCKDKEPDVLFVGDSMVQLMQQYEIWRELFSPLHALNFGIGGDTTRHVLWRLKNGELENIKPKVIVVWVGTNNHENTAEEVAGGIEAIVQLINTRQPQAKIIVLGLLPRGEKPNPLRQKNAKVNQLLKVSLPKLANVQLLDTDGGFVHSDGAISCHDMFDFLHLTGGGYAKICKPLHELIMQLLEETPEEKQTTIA
PAFAH1B3 inh: PAFAH1B3 (human) inhibition | AID 492972 | inhibition, % at 3.39 µM | recombinant PAFAH1B3, FP-rhodamine probe, fluorescence polarization | Q15102 | 340,000 compounds, 0.28% hits;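 active = inhibition above the screen-wide average of all tested compounds plus 3 SD, cut at about 25% in these data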
PAFAH2 inh: inhibitors of human PAFAH2 | Q99487 | recombinant PAFAH2, FP-rhodamine activity probe, fluorescence polarization | inhibition, % at 3.39 µM | 340,000 compounds, 0.99% hits | AID 492956;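 active = inhibition above the mean over all tested compounds plus 3 SD, cut at about 30% in these data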;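 note: inhibitors block probe labeling of enzyme so polarization drops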
pPAFAH FP conf: pPAFAH (human) inhibition, confirmed. 2,300 compounds, 72% hits. recombinant pPAFAH, FP-Rh probe fluorescence polarization. inhibition, % at 3.39 µM. shares compounds with pPAFAH FP inh;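 active = mean inhibition of the triplicate above the hit cutoff set for the earlier primary screen, cut at about 25% in these data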
Hits are given with their value; . = inactive; / = no result given.

SMILES | pPAFAH FP inh | PME-1 primary | Fam108B inh | PAFAH1B2 FP inh | PAFAH1B3 inh | PAFAH2 inh | pPAFAH FP conf
COc1cccc(-c2cc(C(F)(F)F)c3c(N)c(C#N)sc3n2)c1 | . | . | . | / | / | / | /
N#CCCN(NC1=NS(=O)(=O)c2ccccc21)C(=O)c1ccccc1Br | 49.5 | . | . | . | . | . | .
N#Cc1sc2nc(-c3ccccc3)cc(-c3ccco3)c2c1N | 42.6 | . | . | . | 34.1 | . | .
CCn1c(SCC(=O)c2ccc(O)c(O)c2)nnc1-c1ccc(C)cc1 | 43.1 | . | . | . | . | 44.6 | 71.8
COc1ccc(N2C(=NC(=O)CCC3CCCC3)SC3CS(=O)(=O)CC32)cc1 (configuration not stated) | . | . | . | . | . | . | /
CC1=C(C(=O)Nc2ccc(CC(=O)NCc3ccc(OC(C)C)cc3)cc2)SCCO1 | 37.5 | . | . | . | . | . | .
CN(C)C(=S)Nc1cccc(-c2n[nH]c(=S)o2)c1 | . | . | . | . | . | . | /
Oc1c(Cl)cc(Cl)cc1/C=N/NC(=S)NC1CC2C=CC1C2 (configuration not stated) | 36.0 | . | . | . | 25.9 | 68.4 | 34.0
COc1ccc(OCC(=O)NCc2nc(-c3ccccc3)no2)cc1 | / | / | / | . | . | . | /
COc1cc(OC)cc(-c2c(-c3cccs3)c3cc(-c4ccc(OCc5ccccc5)cc4)ccc3n2C)c1 | 45.3 | / | / | . | . | . | .
N#C/C(=N\Nc1cccc(C(F)(F)F)c1)C(=O)c1ccsc1 | 36.7 | . | . | . | . | . | 28.9
NC(=O)c1ccc(SCC(=O)OCC(=O)NCc2cccs2)c([N+](=O)[O-])c1 | . | . | / | . | . | . | /
COc1ccccc1C(=O)OCC(=O)NC(=O)NC1CCCCC1 | / | / | / | . | . | . | /
CC(=O)c1c(C)[nH]c(C(=O)CN2CCN(S(=O)(=O)c3ccccc3[N+](=O)[O-])CC2)c1C | . | . | / | . | . | . | /
O=C(COC(=O)/C=C/c1cccc(Cl)c1)Nc1c(F)cccc1F | . | / | / | . | . | . | /
Cc1nc(N)[nH]c(=O)c1CCCNc1ccc([N+](=O)[O-])cc1 | / | / | / | . | . | . | /
CC(=O)C1(C)C(=O)N(c2ccc(F)cc2)C(=O)N1c1ccc(F)cc1 (configuration not stated) | / | / | / | . | . | . | /
O=c1c(O)c(-c2ccc(O)c(O)c2)oc2cc(O)cc(O)c12 | 52.8 | . | . | 28.6 | 52.7 | . | 81.9
O=c1cc(-c2ccc(O)cc2)oc2c(-c3c(O)cc(O)c4c(=O)cc(-c5ccc(O)cc5)oc34)c(O)cc(O)c12 | 62.7 | / | / | 39.5 | 55.8 | 57.3 | 68.2
CCOCCCn1c(SCC(=O)Nc2ccc(OC)cc2)nc2ccccc2c1=O | . | . | . | . | . | . | /
CCNc1nc(NCC)nc(SCCOC(=O)COc2ccc(Cl)cc2Cl)n1 | . | . | . | . | . | . | /
NNC(=S)Nc1cccc(-c2n[nH]c(=S)o2)c1 | 38.8 | . | . | . | . | . | .
Cc1ccc(NS(=O)(=O)c2ccc3[nH]c(=O)oc3c2)cc1Cl | 47.6 | . | / | . | . | . | 57.5
Cc1cc(/C=C(\C#N)C(=O)NCC2CCCO2)c(C)n1-c1ccc(Cl)cc1 (configuration not stated) | 66.6 | . | . | . | . | . | 68.9
OC(CNCC1CCCO1)Cn1c2ccc(Cl)cc2c2cc(Cl)ccc21 (configuration not stated) | 41.0 | . | . | . | . | . | 33.6
SMILES | pPAFAH FP inh | PME-1 primary | Fam108B inh | PAFAH1B2 FP inh | PAFAH1B3 inh | PAFAH2 inh | pPAFAH FP conf
CC(C)(C)S(=O)(=O)/C(C#N)=N/Nc1ccc(Cl)cc1 | 34.7 | . | . | . | . | . | 37.2
CCCCn1c(N)c(N(CC(C)C)C(=O)Cc2ccc(S(=O)(=O)N3CCOCC3)s2)c(=O)[nH]c1=O | / | / | / | . | . | . | /
O=C(/C=C/c1cc[n+](CC(=O)c2ccc3cccc4c3c2CC4)cc1)c1ccc2cccc3c2c1CC3 | 71.2 | . | . | . | . | . | 86.3
O=C(Nc1ccccc1N1CCOCC1)c1ccc([N+](=O)[O-])s1 | . | / | / | . | . | . | /
COc1ccc(OC)c(N2C(=O)[C@@H]3C(c4ccccc4Cl)=NO[C@@H]3C2=O)c1 | 37.9 | . | . | . | . | . | .
Cc1ccc(-n2nc3c(c2NC(=O)c2ccc4c(c2)OCO4)CS(=O)(=O)C3)c(C)c1 | . | . | . | . | . | . | /
Cc1ccc(-c2cc(C(=O)N3CCN(c4ccccc4O)CC3)c3ccccc3n2)o1 | 65.5 | . | . | . | . | . | .
O=C(/C=C1\NC2(CCCC2)Cc2ccccc21)C(=O)N/N=C/c1ccc(O)c(O)c1 | 48.0 | 32.0 | . | . | . | 34.1 | 87.5
NC(=O)NC(=O)COC(=O)c1cccc(NS(=O)(=O)/C=C/c2ccccc2)c1 | . | . | . | . | . | . | /
O=C(N/N=C/c1cc(Br)cc([N+](=O)[O-])c1O)c1ccc(NC(=O)c2ccc(F)cc2)cc1 | 38.0 | . | . | . | . | . | 55.0
Cc1ccc(N=Cc2cc(Cc3ccccc3Cl)cc([N+](=O)[O-])c2O)c(O)c1 | 47.8 | . | . | . | . | . | 62.4
CCc1ccc(NC(=O)CCC(=O)c2ccccc2)cc1 | . | . | . | . | . | . | /
CC(OC(=O)CCCN=C1NS(=O)(=O)c2ccccc21)C(=O)Nc1ccccc1F (configuration not stated) | . | . | . | . | . | . | /
O=S(=O)(Nc1nc2ccccc2nc1Nc1ccc2c(c1)OCCO2)c1cccs1 | 48.9 | . | . | . | . | . | 48.7
O=c1c(-c2c(O)cc(O)c3c(=O)cc(-c4ccc(O)cc4)oc23)c(-c2ccc(O)cc2)oc2cc(O)cc(O)c12 | 66.0 | . | . | . | 43.9 | . | 68.4
Cc1ccc(C)c(NS(=O)(=O)c2ccc3[nH]c(=O)oc3c2)c1 | 42.3 | . | . | . | . | . | .
CN1CCN(CCCNC(=O)c2ccc(/C=C3\Sc4ccccc4N(Cc4ccc(F)cc4)C3=O)cc2)CC1 | / | / | / | . | . | . | /
CCCN(C(=O)CSCC(=O)Nc1ccc(OC)cc1)c1c(N)n(Cc2ccccc2)c(=O)[nH]c1=O | . | . | . | . | . | . | /
CC(=O)Nc1cccc(NC(=O)CCN2C(=O)c3ccccc3S2(=O)=O)c1 | 53.1 | . | . | . | . | . | .
Cc1noc(NS(=O)(=O)c2ccc(NC(=O)C34CC5CC(C3)CC(n3cnc(Cl)n3)(C5)C4)cc2)c1C | . | . | . | . | . | . | /
CCN(C(=O)[C@@H]1CCCN1C(=O)c1cccs1)c1nc2cc(Cl)ccc2s1 | . | . | . | . | . | . | /
CN(C)/C=C/C(=O)/C=C/c1ccc(Cl)cc1 | 36.8 | . | . | . | . | . | .
Cc1cccc(NS(=O)(=O)c2ccc3[nH]c(=O)oc3c2)c1C | 68.2 | / | / | . | . | . | 70.3
O=C(/C=C/c1cccs1)c1cc(Br)ccc1OC(=O)N1CCOCC1 | 63.5 | . | . | . | . | 84.0 | 60.6
CCOc1ccc(-n2c(C)nnc2SCC(=O)N(CC)CC)cc1 | . | . | . | . | . | . | /
